Reference: PubChem BioAssay AID425 (Sanford-Burnham Center for Chemical Genomics, 2006)
Where “and” joins values, the source holds several entries; their conditions need not be identical. Equal values may be shown once. About 190 (0.17%) of roughly 110,000 compounds were called active. No stated cut-off is given here; in the data, active means inhibition above about 50%; inactive means the rest. The sample as a whole holds a higher share of actives than the screen did. Measured potencies and affinities stand elsewhere.

The compounds below were run against Dual specificity protein phosphatase 6 (Rattus norvegicus) (UniProt Q64346) (assay: MKP-3 phosphatase inhibitors, primary screen, biochemical, rat enzyme, in vitro (AID 425;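 further: plate controls were vehicle for no effect and reference inhibitor for full effect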)). Details: recombinant MKP-3 phosphatase activity, fluorescence; at 20 µM; stronger effect = higher value.
Chain of Dual specificity protein phosphatase 6 (Rattus norvegicus) (Q64346 whole entry, looked up): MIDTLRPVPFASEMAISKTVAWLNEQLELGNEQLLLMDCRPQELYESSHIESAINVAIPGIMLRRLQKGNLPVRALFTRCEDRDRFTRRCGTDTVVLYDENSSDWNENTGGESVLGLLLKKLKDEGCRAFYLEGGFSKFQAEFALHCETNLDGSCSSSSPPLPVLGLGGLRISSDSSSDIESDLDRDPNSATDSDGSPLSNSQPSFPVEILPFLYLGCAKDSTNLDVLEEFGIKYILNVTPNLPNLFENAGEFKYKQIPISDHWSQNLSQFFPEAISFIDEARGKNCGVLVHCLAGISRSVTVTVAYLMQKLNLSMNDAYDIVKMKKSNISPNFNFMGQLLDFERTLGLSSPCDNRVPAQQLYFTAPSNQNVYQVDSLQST

inhibition, active:
CCOC(=O)c1c2c(n(C)c1CO)C(=O)C(=O)c1ccc(Br)cc1-2 120%, Cc1cc([N+](=O)[O-])cc2c1NC(=O)C2=O 79.8%, CNc1ccc2c(O)cc(S(=O)(=O)O)cc2c1 65.1%, O=C1C(Nc2ccc(Cl)cc2)=C(N2CCCCC2)C(=O)c2ccccc21 55.2%, O=C(O)c1ccccc1-c1ccc(/C=c2\sc3nc4cc(Br)cnc4n3c2=O)o1 52.1%, O=C1C=CC(=NS(=O)(=O)c2ccccc2)c2ccccc21 68.4%, C=CCN1C(=O)/C(=C\c2ccc([N+](=O)[O-])o2)C(=O)NC1=S 95.8%, CCOc1ccc(N(CC(=O)NCc2ccc(Cl)cc2)S(=O)(=O)c2ccc(Br)cc2)cc1 54.4%, CC(=O)N(C)C1=C(Cl)C(=O)c2ccccc2C1=O 54.9%, CC(=O)NC1=C(Cl)C(=O)c2ccccc2C1=O 106%

inhibition, inactive:
O=C1CN(S(=O)(=O)CCOc2ccccc2)CC(=O)N1CCOc1ccccc1 3.6%, CCn1c(=O)cc(SCC(=O)Nc2ccc3c(c2)OCCO3)c2ccccc21 2.8%, Cc1c(NS(=O)(=O)c2ccc3c(c2)CCN3C(=O)C2CC2)c(=O)n(-c2ccccc2)n1C -3.7%, COc1ccc(/C=N/NC(=O)c2cc(-c3ccc(Cl)cc3)n[nH]2)cc1 3.6%, CC(C)Cn1c(=S)[nH]c2sc3c(c2c1=O)CC(C)(C)OC3 3.9%, COc1ccc(Cl)cc1C(=O)Nc1ccc(N(C)C)cc1 0.6%, Cc1ccc(-c2ccc(C=C3C(=O)N(C)C(=O)N(C)C3=O)o2)cc1[N+](=O)[O-] -5.2%, CCOc1ccc(NC(=O)CSc2nc3ccc(OC)cc3[nH]2)cc1 -0.2%, O=C1c2ccccc2C(=O)N1/N=C/c1ccc(Cl)c([N+](=O)[O-])c1 -2.1%, O=P(c1ccccc1)(c1ccccc1)C(O)c1ccco1 (centres undefined) 4.6% and -1.6%, Cc1nn(-c2ccccc2)c(C)c1Sc1ccc(Br)cc1 0.2%, Cc1ccc(N2CC(C(=O)Nc3ccc(N(C)C)cc3)CC2=O)cc1 (centres undefined) 2.6%, CCC(C(=O)NC1CCCC1)N(C(=O)Cn1nnc(-c2ccc(C)o2)n1)C(C)(C)C (centres undefined) -14.3%, Cc1cc2c(cc1Br)NC(=O)C2=O 1.5%, O=C(c1ncc[nH]1)c1ccccc1C(=O)N1CCOCC1 1.3%, CN(C)c1ccc(/C=C2/SC(N=Nc3c(O)[nH]c4ccccc34)=NC2=O)cc1 28.7%, CCOC(=O)Cn1nc(-c2ccccc2)nc1-c1ccccc1 -8%, O=C1CC(c2ccccc2)CC2=C1C(c1cccnc1)Nc1ccc(C(=O)c3ccccc3)cc1N2 (centres undefined) 8.5%, O=C(NN=C(C1CC1)C1CC1)c1cc2ccccc2cc1O 1.9%, Cc1ccc2c(c1)C1C=CCC1C(c1ccccc1[N+](=O)[O-])N2 (centres undefined) 7%, Cc1cccc2cc(=O)[nH]c(C)c12 13.2%, Cc1nc(=O)c(-c2ccccc2)c(C)n1-c1ccc(O)c(C(=O)O)c1 -7.4%, O=C(/C=C/c1ccc2c(c1)OCO2)NC1CC2CCC1C2 (centres undefined) 3.3%, COc1ccc(N(CC(=O)NCC2CCCO2)S(=O)(=O)c2c(C)noc2C)cc1 (centres undefined) -8.1%, CCc1ccc(S(=O)(=O)Nc2ccc(OC(=O)c3ccc(Cl)cc3)cc2)cc1 0.4%, O=C1C(N2CCOCC2)=C/C(=N\S(=O)(=O)c2ccc(Cl)cc2)c2ccccc21 5.9%, O=C(Nc1ccc(NC(=O)c2ccc(-c3ccc(Br)cc3)o2)cc1)c1ccco1 -1.3%, Oc1ccc(N=Cc2cc(Br)cc(Br)c2O)cc1 9.6%, COC(=O)c1ccc(C(=O)OC)c(N)c1 -12.2%, Cc1cc(/C=C2\C(=O)NC(=S)N(c3cccc(Cl)c3)C2=O)c(C)n1C -0.4%, COC(=O)c1ccc(-c2ccc(/C=N\Nc3ccc([N+](=O)[O-])cn3)o2)cc1 5.2%, O=C(NC(Cc1ccccc1)C(=O)N1CCN(c2ccccn2)CC1)c1ccco1 (centres undefined) -1.1%, O=C(O)/C=C/c1ccc(-c2ccc(Cl)c(Cl)c2)o1 -3.2%, N#Cc1c(N)nc(SCC(=O)c2ccccc2)c(C#N)c1-c1ccc(Cl)cc1 6.2%, CCOC(=O)C1C(=O)CC(C)(O)C(C(=O)OCC)C1c1ccc(OCC)cc1 (centres undefined) 0.2% and -2.5%, COc1cc(/C=C2\NC(=S)NC2=O)ccc1OC(=O)C12CC3CC(CC(C3)C1)C2 -2.6%, COc1ccc([N+](=O)[O-])cc1NC(=O)c1ccc(N(C)C)cc1 1.4%, CCN(CC)C(=O)CSc1nc2cccnc2n1-c1ccccc1OC -6.6%, Cc1ccc2[nH]c(C)c(CC(=O)N/N=C/c3cccnc3)c2c1 -2%, c1ccc(-c2nc(C3COc4ccccc4O3)cs2)cc1 (centres undefined) -4.2%, Cc1ccc(C)n1-c1ccc(CC(=O)O)cc1 25.5%, CCOc1ccc(NC(=O)CSC(N)=O)cc1 -0.4%, Oc1ccc(/C=N/N=C/c2ccc(O)c(O)c2)cc1O 1.8%, Cc1ccc(S(=O)(=O)Cc2ccc(C(=O)N3CCN(c4ccc(F)cc4)CC3)o2)cc1 -8.1%, COc1ccc(Cn2c3nc4ccccc4nc3c3c(=O)n(Cc4ccco4)c(C)nc32)cc1 8.3%, CCOc1ccc(N2C(=O)/C(=C/c3ccc(N(CC)CC)o3)C(=O)NC2=S)cc1 -0.2%, O=C(CN1C(=O)/C(=C/c2ccccc2)SC1=S)Nc1cccc(C(=O)O)c1 -1%, CCCCCCCCNC(=O)CCC(=O)O -1.5%, CC1CCN(C(=O)CSc2nc3c(cnn3-c3ccccc3)c(=O)[nH]2)CC1 -9.5%, CC1=C(C(=O)Nc2ccccc2)C(c2cccc(I)c2)NC(=S)N1 (centres undefined) 4.4%, CCOC(=O)C1(C)NC(c2cc(OC)c(OC)c(OC)c2)C2C(=O)N(CC)C(=O)C21 (centres undefined) 4.9%, Cc1ccc(C)c(Nc2nc3c(s2)CCCC3)c1 -4%, COc1ccc(S(=O)(=O)N=C2C=CC(=NS(=O)(=O)c3ccc(OC)cc3)C=C2)cc1 1.8%, CC(=O)NC1=C(N(C)C)C(=O)c2ccccc2C1=O 0.7%
